This is a sample that favours compounds with a hit; in the whole collection about 3.8% have one here.
aDG glyco up: activators of alpha-DG glycosylation, primary screen, uHTS, Pro5-aDG cells, AlphaScreen | AID 624168, 2012 | hit rate 0.22% among 360,000 | activation, % at 10 µM | alpha-DG glycosylation AlphaScreen (IIH6); 0% Pro5, 100% B10-LARGE cell signal;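 active means activation of at least 8% versus controls, or a plate z-score of at least 8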;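 further: Pro5 are CHO cells carrying HIG-tagged alpha-DG that lacks glycosylation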
MPTP inh: mitochondrial permeability transition pore inhibitors, primary screen, biochemical, isolated mouse mitochondria, absorbance; Ca2+ swelling absorbance, 30 min; inhibition, % at 10 µM; hit rate 1.4% among 360,000; AID 602449, 2012;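 active means inhibition of 50% or more, scaled per plate between neutral and stimulator controls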
Cardio protect: cardioprotection against H2O2-induced cell death, primary screen, uHTS, H9c2 cells, ATPLite luminescence. hit rate 0.63% among 360,000. AID 588492, 2011. H9c2 cardiomyocytes, H2O2 injury protection, 2 h. protection from H2O2 cell death, % at 20 µM;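 active means compounds giving at least 50% protection of heart cells from peroxide-induced death in the single-dose screen, raw or plate-pattern-corrected value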
SUMO Mot1 rescue: yeast Mot1-301 growth rescue at high temperature, primary screen, SUMOylation pathway inhibitor project, S. cerevisiae, ATP luminescence, 38.5C. hit rate 1% among 320,000. S. cerevisiae Mot1-301 growth rescue; percent above DMSO median, 100 means doubled. growth rescue, % at 18.8 µM;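 active means every valid replicate shows activation above 250% relative to neutral control wells; inactive means the rest, any valid replicate at or below 250%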
FAS TE block: FAS thioesterase domain inhibitors, primary screen, biochemical, fluorescence intensity, uHTS; Fatty acid synthase (Homo sapiens), P49327; AID 602261, 2012; hit rate 0.67% among 360,000; inhibition, % at 15 µM; recombinant FAS-TE, OMFH fluorogenic substrate, fluorescence endpoint;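 active means compounds whose normalised, plate-corrected inhibition of enzyme fluorescence in the single-dose primary screen is 50% or more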
Yeast superoxide: reduction of superoxide in aged yeast, primary screen, HTS | S. cerevisiae aged cells, superoxide DHE fluorescence; stronger effect = lower value | superoxide response (% of plate mean), % at 10 µM | hit rate 0.18% among 330,000 | AID 2690, 2010;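 active means superoxide response under a set limit, about three screen SD below normal, cut at about 65% in these data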;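 further: yeast aged for seven days with compound at 30 °C before DHE staining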
Rh123 counter: fluorescence retest of MPTP screen hits in isolated mitochondria, single concentration; AID 624504, 2012; membrane potential, Rhodamine 123 fluorescence; hit rate 78% among 5,000; inhibition, % at 10 µM; shares compounds with MPTP inh; in the data active means inhibition above about 22%
MPTP swell DR: mitochondrial permeability transition pore inhibitors, dose response, biochemical, absorbance, uHTS hits; shares compounds with MPTP inh; isolated mitochondria swelling; IC50, µM; hit rate 58% among 780; AID 651561, 2012; in the data active means IC50 below about 20 µM
MPTP counter DR: fluorescent counter-screen in isolated mitochondria, dose response, counter-screen for MPTP inhibitor project, biochemical, fluorescence, uHTS hits; shares compounds with MPTP inh; isolated mitochondria counterscreen, fluorescence read-out; IC50, µM; hit rate 49% among 780; AID 651564, 2012; in the data active means IC50 below about 80 µM
Of the large screens only hits and unclear results are named; the others gave an inactive call (follow-up assays come after a bar, where shown).

Cc1nc(-c2ccc(Cl)cc2)sc1C1(C)CC(c2ccc(F)cc2)=NO1 (stereo not given)	none
CCC(Oc1ccccc1)C(=O)Nc1ncc([N+](=O)[O-])s1 (stereo not given)	MPTP inh 89.0 | Rh123 counter 98.1
CCOc1ccc2[nH]c(C)cc(=O)c2c1	none
CCCCNc1c(-c2ccc(OC)c(SC(C)CC)c2)nc2cc(C)ccn12 (stereo not given)	none (no result: SUMO Mot1 rescue)
CCOC(=O)C1(Cc2ccccc2)CCN(Cc2cc(OC)c3c(c2)OCO3)CC1	none (no result: SUMO Mot1 rescue)
Cc1cc(Nc2cccc(Cl)c2)nc(NCc2ccccc2)n1	MPTP inh 82.2 | Rh123 counter 86.8
CC(C)C1C(=O)N(Cc2cn(CC3CCCCC3)nn2)CCS(=O)(=O)N1Cc1ccc(-c2ccc(Cl)nc2)cc1 (stereo not given)	none (no result: SUMO Mot1 rescue, Yeast superoxide)
CCOC(=O)[C@@H]1[C@H]2COc3ccccc3[C@@H]2N2C(=O)N(c3ccc(C)cc3)C(=O)[C@@]12C	none
O=C(O)C1C2OC(C(Br)C2Br)C1C(=O)O (stereo not given)	none (no result: SUMO Mot1 rescue, Yeast superoxide)
COc1cccc(C(=O)Nc2ccc(Cl)c(C(F)(F)F)c2)c1	MPTP inh 99.2 | Rh123 counter 89.0
C[C@H](CO)N1C[C@H](C)[C@@H](CN(C)S(=O)(=O)c2cccs2)Oc2c(NC(=O)CCC(F)(F)F)cccc2C1=O	none
COc1ccc(C(=O)Oc2cccc3cccnc23)cc1[N+](=O)[O-]	none
Nn1c(SCC(=O)Nc2ccccc2F)nnc1C1CCCCC1	none
O=C(CC1NCCc2ccccc21)Nc1ccc(Oc2ccccc2)cc1 (stereo not given)	MPTP inh 91.8 | Rh123 counter inactive | MPTP swell DR 4.65 | MPTP counter DR 35.6
O=C(NC1CCCC1)C(c1ccccc1)N(C(=O)c1csnn1)c1ccccc1F (stereo not given)	none
COc1ccc(OC)c(CN2CCC(CNC(=O)Nc3cccc(Cl)c3)CC2)c1	none
CCCNC(=S)Nc1ccc(Oc2ccccc2)cc1	MPTP inh 58.1 | Rh123 counter 64.5
Cc1cccc(OCC(=O)Nc2nonc2NC(=O)COc2cccc(C)c2)c1	none
CCN1CCN(CC(=O)n2c3c(c4ccccc42)CC(C)CC3)CC1 (stereo not given)	MPTP inh 78 | Rh123 counter inactive | MPTP swell DR 8.7 | MPTP counter DR inactive
CC(C)(C)C(=O)NC(=S)NNC(=O)c1sc2ccccc2c1Cl	MPTP inh 61.4 | Rh123 counter 21.5
CCN(CC)S(=O)(=O)c1ccc(C)c(NC(=S)Nc2cccc(S(=O)(=O)N3CCCCCC3)c2)c1	MPTP inh 75.7 | Rh123 counter 78.4
COc1ccc(-c2nnc(SCC(=O)N(C)C3CCS(=O)(=O)C3)n2CC(C)C)cc1 (stereo not given)	none (no result: SUMO Mot1 rescue, Yeast superoxide)
O=C(c1cc2sccc2n1Cc1ccccc1)N1CCN(c2nc3ccccc3s2)CC1	MPTP inh 102 | Rh123 counter 102
CCC(=O)Nc1ccc(C(=O)COC(=O)C(CCSC)NC(=O)COc2ccccc2)cc1 (stereo not given)	none
CCOC(=O)Cn1c(=N)n(CCOc2cccc(C)c2)c2ccccc21	MPTP inh 88 | Rh123 counter inactive | MPTP swell DR 5.3 | MPTP counter DR 57
Cc1cc(N2CCCCC2)nc(NCc2ccccc2)n1	MPTP inh 55.3 | Rh123 counter 88.5
COc1ccc(-c2csc(NC(=O)CSc3nc(SC)ns3)n2)cc1	MPTP inh 65.1 | Rh123 counter 74.3
CCOC(=O)N(C)c1c(CC)nc2c(OCc3ccc(S(C)(=O)=O)cc3)cccn12	none (no result: SUMO Mot1 rescue, Yeast superoxide)
Clc1ccc(N2CCN(/N=C/c3ccncc3)CC2)cc1	MPTP inh 61 | Rh123 counter 50
COc1ccccc1N1CCN(C(=O)c2ccoc2C)CC1	MPTP inh 77.8 | Rh123 counter inactive | MPTP swell DR inactive | MPTP counter DR inactive
CCCOc1ncnc2c1[nH]c1ccc(OC)cc12	none
N#CCSc1n[nH]c2nc3c(c(=O)n12)C1(CCCCC1)Cc1ccccc1-3	MPTP inh 70 | Rh123 counter 64
CCCn1c(=O)c(C(=O)Nc2cccc(C)c2)c(O)c2ccccc21	none
CCN(C(=S)Nc1ccc(Oc2ccccc2)cc1)c1ccccc1	MPTP inh 91.0 | Rh123 counter 97.5
O=C(Cc1ccc(Br)cc1)Nc1ncc([N+](=O)[O-])s1	MPTP inh 73.6 | Rh123 counter 81.7
CC(C)(C)c1ccc(C(=O)c2c[nH]c(C(=O)NCC3CCCO3)c2)cc1 (stereo not given)	MPTP inh 70 | Rh123 counter inactive | MPTP swell DR inactive | MPTP counter DR 27
Cc1c(C(=O)NC2CCN(Cc3ccccc3)C2)oc2c(Cl)cccc12 (stereo not given)	MPTP inh 63 | Rh123 counter inactive | MPTP swell DR inactive | MPTP counter DR inactive
CCCc1nc2sc3c(c2c(=O)n1NC(=O)c1ccco1)CC(C)(C)OC3	none
CC(C)NC(=O)NC(=O)CSc1nnc(-c2c[nH]c3ccccc23)o1	none
O=C(CC1SC(=Nc2ccc(O)cc2)NC1=O)Nc1ccccc1 (stereo not given)	none
N=c1oc2ccc(Br)cc2cc1C(=O)NCc1ccccc1	none
CCOC(=S)SCC(=O)Nc1nc(-c2ccc(Br)cc2)cs1	MPTP inh 80.0 | Rh123 counter 75.1
CC(C)(C)c1ccc(S(=O)(=O)NC(=O)C2(C)CCN2C(=O)CC2CCCC2)cc1 (stereo not given)	none (no result: SUMO Mot1 rescue, Yeast superoxide)
CCc1cc(C(=O)Nc2ccccc2N2CCOCC2)sc1C	none
CCCS(=O)(=O)NC(=O)C1(C)CCCN(C(=O)c2ccc(C(F)(F)F)nc2C)C1 (stereo not given)	none (no result: SUMO Mot1 rescue, Yeast superoxide)
O=C(CS(=O)c1ccc(F)cc1)N1CCOCC1 (stereo not given)	none
CCn1nccc1C(=O)Nc1cc(Cl)cc(Cl)c1	MPTP inh 66.2 | Rh123 counter 75.3
COc1cc(C(=O)Nc2ccc(Cl)c(C(F)(F)F)c2)cc(OC)c1OC	MPTP inh 80.8 | Rh123 counter 77.4
CC1CCN(C(=O)COC(=O)Cc2ccc(Br)cc2)CC1	none
Cc1cc(/C=N/n2cnnc2)c(C)n1-c1ccc(OCc2ccc(F)cc2)cc1	MPTP inh 99.1 | Rh123 counter 93.1
